Several values for one entry are separate records, joined by “and”; a condition that tells them apart may be missing. Equal entries are not always repeated. Screen size: about 5,500 compounds; about 2,000 (36%) were called active. Another 18% or so got no clear call; they are omitted. Cut-off read from the data, not from the text of the source: active = normalized growth mostly below about 0.91 (no sharp cut-off); inconclusive = no clear call, values can overlap the other calls; inactive = mostly above about 0.92. This is one part of the list.
Test: chemical genetic growth profiling, strain panel (AID 1159580);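 note: tested at 20 µM; growth read once vehicle control cultures reached saturation at 30 °C; 1 = growth at the plate median or of vehicle wells; lower values mean less growth of the strain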
Conditions: S. cerevisiae deletion strains, growth OD

Measured: normalized growth

CO[C@H]1/C=C/O[C@@]2(C)Oc3c(C)c(O)c4c(O)c(c(/C=N/N5CCN(C)CC5)c(O)c4c3C2=O)NC(=O)/C(C)=C\C=C\C(C)[C@H](O)[C@@H](C)[C@@H](O)[C@@H](C)[C@@H](OC(C)=O)[C@@H]1C (some centres not stated)
active: locus YDR137W, strain rgp1, hits give low values 0.803
inactive: locus YAL013W, strain DEP1, hits give low values 1 | locus YAL021C, strain ccr4, hits give low values 1.01 | locus YAL026C, strain drs2, hits give low values 1.02 | locus YAL030W, strain snc1, hits give low values 1.02 | locus YBL061C, strain skt5, hits give low values 1.03 | locus YBR009C, strain hhf1, hits give low values 1.02 | locus YBR021W, strain FUR4, hits give low values 0.998 | locus YBR023C, strain chs3, hits give low values 1.03 | locus YBR171W, strain sec66, hits give low values 1.03 | locus YBR229C, strain ROT2, hits give low values 1 | locus YBR231C, strain swc5, hits give low values 1.03 | locus YBR279W, strain paf1, hits give low values 1 | locus YCL011C, strain gbp2, hits give low values 1.02 | locus YCL016C, strain dcc1, hits give low values 1.01 | locus YCL029C, strain bik1, hits give low values 1.02 | locus YCL061C, strain MRC1, hits give low values 1.02 | locus YCL069W, strain vba3, hits give low values 1.03 | locus YCR088W, strain abp1, hits give low values 1.03 | locus YDL005C, strain med2, hits give low values 1.02 | locus YDL035C, strain GPR1, hits give low values 0.996 | locus YDL040C, strain nat1, hits give low values 1.02 | locus YDL074C, strain BRE1, hits give low values 1.04 | locus YDL101C, strain DUN1, hits give low values 1.03 | locus YDL185W, strain tfp1, hits give low values 1.01 | locus YDL192W, strain arf1, hits give low values 1.02 | locus YDR001C, strain nth1, hits give low values 1.02 | locus YDR069C, strain doa4, hits give low values 1.01 | locus YDR101C, strain arx1, hits give low values 1.01 | locus YDR159W, strain sac3, hits give low values 1.03 | locus YDR162C, strain NBP2, hits give low values 1.01 | locus YDR195W, strain ref2 1.09 | locus YDR297W, strain sur2, hits give low values 1.01 | locus YDR318W, strain mcm21, hits give low values 1.01 | locus YDR334W, strain swr1, hits give low values 1.02 | locus YDR335W, strain msn5, hits give low values 1.03 | locus YDR388W, hits give low values 1.02 | locus YDR392W, strain spt3, hits give low values 0.957 | locus YDR502C, strain sam2, hits give low values 1.01 | locus YEL003W, strain gim4, hits give low values 0.995 | locus YEL037C, strain rad23, hits give low values 1.02 | locus YEL061C, strain CIN8 (second series), hits give low values 1.02 | locus YEL061C, strain CIN8, hits give low values 1.01 | locus YER015W, strain faa2, hits give low values 1.03 | locus YER016W, strain bim1, hits give low values 1.02 | locus YER110C, hits give low values 1.03 | locus YER111C, strain swi4, hits give low values 1.03 | locus YER155C, strain BEM2 (second series), hits give low values 1.02 | locus YER155C, strain BEM2, hits give low values 1 | locus YER167W, strain BCK2, hits give low values 0.996 | locus YFR010W, strain ubp6, hits give low values 1.02 | locus YGL078C, strain dbp3, hits give low values 1.01 | locus YGL086W, strain mad1, hits give low values 1.02 | locus YGL167C, strain pmr1, hits give low values 1.02 | locus YGL173C, strain kem1, hits give low values 1.03 | locus YGL227W, strain vid30, hits give low values 1.04 | locus YGL240W, strain doc1, hits give low values 1.03 | locus YGL248W, strain PDE1, hits give low values 1.03 | locus YGL253W, strain hxk2, hits give low values 1.02 | locus YGR135W, strain pre9, hits give low values 1.02 | locus YGR252W, strain gcn5, hits give low values 1 | locus YHR013C, strain ard1, hits give low values 1.05 | locus YHR027C, strain rpn1, hits give low values 1.02 | locus YHR030C, strain SLT2, hits give low values 1.01 and 1.08 | locus YHR079C, strain IRE1 (second series), hits give low values 1.02 | locus YHR079C, strain IRE1, hits give low values 1.05 | locus YHR094C, strain hxt1, hits give low values 1.01 | locus YHR129C, strain ARP1, hits give low values 1.01 | locus YHR142W, strain chs7, hits give low values 1.06 | locus YHR200W, strain rpn10, hits give low values 1.02 | locus YIL066C, strain RNR3, hits give low values 1.01 | locus YIL073C, strain SPO22, hits give low values 1.04 | locus YIL125W, strain kgd1, hits give low values 1.03 | locus YIR030C, strain dcg1, hits give low values 1.02 | locus YJL092W, strain hpr5, hits give low values 1.02 | locus YJL095W, strain BCK1 (second series), hits give low values 1.02 | locus YJL095W, strain BCK1, hits give low values 1.04 and 1.03 | locus YJL115W, strain asf1, hits give low values 1.01 | locus YJL129C, strain trk1, hits give low values 1 | locus YJL134W, strain LCB3, hits give low values 1.01 | locus YJL154C, strain vps35, hits give low values 1.04 | locus YJL164C, strain tpk1, hits give low values 1.03 | locus YJL166W, strain qcr8, hits give low values 1.02 | locus YJL168C, strain set2, hits give low values 1.02 | locus YJL187C, strain SWE1 (second series), hits give low values 1.03 | locus YJL187C, strain SWE1, hits give low values 1.02 | locus YJR043C, strain POL32, hits give low values 0.998 | locus YJR066W, strain TOR1, hits give low values 1 | locus YKL009W, strain mrt4, hits give low values 1.02 | locus YKL068W, hits give low values 1.01 | locus YKL085W, strain MDH1 (second series), hits give low values 1.01 | locus YKL085W, strain MDH1, hits give low values 1.01 | locus YKL160W, strain elf1, hits give low values 1.02 | locus YKR001C, strain vps1, hits give low values 1.02 | locus YKR026C, strain gcn3, hits give low values 1.03 | locus YKR091W, strain srl3, hits give low values 1.02 | locus YLL001W, strain dnm1, hits give low values 1.02 | locus YLL026W, hits give low values 1.01 | locus YLL041C, strain sdh2, hits give low values 1.02 | locus YLR027C, strain aat2, hits give low values 1.02 | locus YLR039C, strain RIC1, hits give low values 1.02 | locus YLR058C, strain SHM2, hits give low values 1.02 | locus YLR102C, strain apc9, hits give low values 1.02 | locus YLR113W, strain HOG1, hits give low values 1.05 | locus YLR221C, strain rsa3, hits give low values 1 | locus YLR258W, strain gsy2, hits give low values 1.02 | locus YLR262C, strain YPT6 (second series), hits give low values 0.982 | locus YLR262C, strain YPT6, hits give low values 1.05 | locus YLR268W, strain sec22, hits give low values 1.03 | locus YLR320W, strain mms22, hits give low values 1.01 | locus YLR330W, strain CHS5, hits give low values 1.01 | locus YLR342W, strain FKS1 (second series), hits give low values 0.98 | locus YLR342W, strain FKS1, hits give low values 1.02 | locus YLR357W, strain rsc2, hits give low values 1.03 | locus YLR370C, strain arc18, hits give low values 1.02 | locus YLR371W, strain rom2, hits give low values 1.02 | locus YLR384C, strain iki3, hits give low values 1.02 | locus YLR418C, strain cdc73, hits give low values 1.02 | locus YML016C, strain PPZ1, hits give low values 1.01 | locus YML032C, strain rad52, hits give low values 1.02 | locus YML120C, strain ndi1, hits give low values 1.01 | locus YML124C, strain tub3, hits give low values 1.03 | locus YMR058W, strain fet3, hits give low values 1.03 | locus YMR078C, strain ctf18, hits give low values 1.02 | locus YMR125W, strain sto1, hits give low values 1.04 | locus YMR129W, hits give low values 1.02 | locus YMR205C, strain PFK2, hits give low values 1.01 | locus YMR223W, strain ubp8, hits give low values 1.02 | locus YMR231W, strain pep5, hits give low values 1.02 | locus YMR307W, strain GAS1, hits give low values 0.927 | locus YNL067W, strain RPL9B, hits give low values 1.04 | locus YNL071W, strain lat1, hits give low values 1.02 | locus YNL153C, strain GIM3, hits give low values 1.02 | locus YNL183C, strain NPR1, hits give low values 1.01 | locus YNL209W, strain ssb2, hits give low values 1.02 | locus YNL233W, strain BNI4, hits give low values 1.02 | locus YNL248C, strain rpa49, hits give low values 1.02 | locus YNL250W, strain rad50, hits give low values 1.01 | locus YNL271C, strain bni1, hits give low values 1.02 | locus YNL298W, strain CLA4, hits give low values 1.03 | locus YNL307C, strain MCK1, hits give low values 1.02 | locus YNL322C, strain KRE1 (second series), hits give low values 1.01 | locus YNR049C, strain mso1, hits give low values 1.03 | locus YNR052C, strain pop2, hits give low values 1.02 | locus YOL006C, strain TOP1, hits give low values 1.11 | locus YOL012C, strain htz1 1.35 | locus YOL147C, strain pex11, hits give low values 1.02 | locus YOR001W, strain rrp6, hits give low values 1.01 | locus YOR061W, strain CKA2, hits give low values 1.01 | locus YOR069W, strain VPS5, hits give low values 1.01 | locus YOR070C, strain gyp1, hits give low values 1.03 | locus YOR080W, strain dia2, hits give low values 1.03 | locus YOR083W, strain WHI5, hits give low values 1.02 | locus YOR106W, strain vam3, hits give low values 1.03 | locus YOR136W, strain idh2, hits give low values 1.02 | locus YOR144C, strain elg1, hits give low values 1.02 | locus YOR184W, strain ser1, hits give low values 1.02 | locus YOR231W, strain MKK1, hits give low values 1.02 | locus YOR265W, strain rbl2, hits give low values 1.04 | locus YOR270C, strain vph1, hits give low values 0.999 | locus YOR290C, strain snf2, hits give low values 1.01 | locus YOR316C, strain cot1, hits give low values 1.01 | locus YPL051W, strain arl3, hits give low values 1.03 | locus YPL078C, strain atp4, hits give low values 1.01 | locus YPL106C, strain sse1, hits give low values 1 | locus YPL240C, strain hsp82, hits give low values 1.02 | locus YPL256C, strain CLN2, hits give low values 1.06 | locus YPR119W, strain clb2, hits give low values 1.02 | locus YPR141C, strain kar3, hits give low values 1.02 | locus YPR163C, strain tif3, hits give low values 1.01 | locus YPR167C, strain met16, hits give low values 1.03 | strain wtn01, hits give low values 1

Source: PubChem BioAssay AID1159580 (chemical genetic matrix, 2015)
